According to PubChem BioAssay (NCATS):
Records with an inconclusive call do not appear. Entries that show only a call come without a potency. Unmarked numbers belong to inactive results. Active and inactive are the calls of the source. Calls follow the shape of the dose curve; as a rule, active = well fitted curve in the direction sought with a large enough effect; inconclusive = small, poorly fitted or top-dose-only effect, or another doubt; inactive = no such curve, though single readings can be large; an effect the other way counts as inactive or inconclusive.

What was measured:
[1] = target: Rap guanine nucleotide exchange factor 3 (Homo sapiens) (UniProt O95398); test: Confirmatory qHTS for antagonist of cAMP-regulated guanine nucleotide exchange factor 3 (EPAC1) (AID 1645880); also: nearly all actives have a fitted effect of over 55% in size; also: potency is read from the fitted curve at half-maximal effect
Summary of the method: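 Released BODIPY-GDP fluoresces less than Rap1-bound BODIPY-GDP; the signal is followed at 480/540 nm at 5-min intervals over 30 min, after 5 min at room temperature. Reactions contain 100 nM EPAC1, 250 nM RAP1B-BODIPY-GDP and 50 uM GDP; results are normalized to ATA and DMSO.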

[2] = target: Rap guanine nucleotide exchange factor 3 (Homo sapiens) (UniProt O95398); test: Confirmatory qHTS for agonist of cAMP-regulated guanine nucleotide exchange factor 3 (EPAC1) (AID 1645881); also: nearly all actives have a fitted effect of over 75% in size; also: potency is read from the fitted curve at half-maximal effect;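 as to activation: EPAC1 catalysed release of BODIPY-GDP from Rap1B seen as fluorescence loss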
[3] = target: Rap guanine nucleotide exchange factor 4 (Homo sapiens) (UniProt Q8WZA2); test: Confirmatory qHTS for agonist of cAMP-regulated guanine nucleotide exchange factor 4 (EPAC2) (AID 1645884);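 also: nucleotide exchange releases bodipy-GDP from Rap1 and this lowers its fluorescence; nearly all actives have a fitted effect of over 65% in size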; also: potency is read from the fitted curve at half-maximal effect
[4] = target: Rap guanine nucleotide exchange factor 4 (Homo sapiens) (UniProt Q8WZA2); test: Confirmatory qHTS for antagonist of cAMP-regulated guanine nucleotide exchange factor 4 (EPAC2) (AID 1645885); also: nearly all actives have a fitted effect of over 25% in size; also: potency is read from the fitted curve at half-maximal effect
[5] = target: Rap guanine nucleotide exchange factor 3 (Homo sapiens) (UniProt O95398); test: Counterscreen qHTS for antagonist of cAMP-regulated guanine nucleotide exchange factor 3 (EPAC1) (AID 1645888)
Summary of the method: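 Rap1B-BODIPY-GDP 250 nM + GDP 50 uM; cpds 7-pt, final 9.74 nM–152 uM (activator mode) or from 7.32 nM upwards (inhibitor mode); RT; FI 480/540 nm at 5 and 30 min, then ± cAMP, reread.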

Rap guanine nucleotide exchange factor 3 (Homo sapiens), sequence (O95398 whole entry, looked up): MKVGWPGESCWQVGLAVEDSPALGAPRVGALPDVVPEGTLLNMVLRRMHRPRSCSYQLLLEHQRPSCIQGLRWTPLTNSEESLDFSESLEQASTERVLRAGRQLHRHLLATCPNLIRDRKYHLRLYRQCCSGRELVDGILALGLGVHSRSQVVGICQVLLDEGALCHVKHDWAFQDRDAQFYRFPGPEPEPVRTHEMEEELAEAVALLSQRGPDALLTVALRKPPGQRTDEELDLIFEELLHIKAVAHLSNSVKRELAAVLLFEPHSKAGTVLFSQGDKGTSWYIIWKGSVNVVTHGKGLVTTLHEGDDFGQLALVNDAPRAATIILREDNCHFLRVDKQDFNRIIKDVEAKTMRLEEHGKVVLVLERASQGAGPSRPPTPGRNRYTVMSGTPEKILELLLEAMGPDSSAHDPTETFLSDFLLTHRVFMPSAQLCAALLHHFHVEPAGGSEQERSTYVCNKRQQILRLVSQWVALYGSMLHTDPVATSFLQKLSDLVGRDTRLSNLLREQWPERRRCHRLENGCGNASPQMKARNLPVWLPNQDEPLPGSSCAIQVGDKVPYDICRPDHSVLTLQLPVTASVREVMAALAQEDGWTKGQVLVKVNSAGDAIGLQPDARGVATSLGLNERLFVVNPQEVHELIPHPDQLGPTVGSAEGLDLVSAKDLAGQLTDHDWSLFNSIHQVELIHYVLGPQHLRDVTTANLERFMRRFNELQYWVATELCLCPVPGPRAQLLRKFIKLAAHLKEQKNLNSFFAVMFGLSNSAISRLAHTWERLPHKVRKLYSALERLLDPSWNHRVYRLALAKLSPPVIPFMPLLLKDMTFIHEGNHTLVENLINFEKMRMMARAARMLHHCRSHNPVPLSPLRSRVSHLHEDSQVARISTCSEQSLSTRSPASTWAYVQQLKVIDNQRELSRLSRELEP
Rap guanine nucleotide exchange factor 4 (Homo sapiens), sequence (Q8WZA2 whole entry, looked up): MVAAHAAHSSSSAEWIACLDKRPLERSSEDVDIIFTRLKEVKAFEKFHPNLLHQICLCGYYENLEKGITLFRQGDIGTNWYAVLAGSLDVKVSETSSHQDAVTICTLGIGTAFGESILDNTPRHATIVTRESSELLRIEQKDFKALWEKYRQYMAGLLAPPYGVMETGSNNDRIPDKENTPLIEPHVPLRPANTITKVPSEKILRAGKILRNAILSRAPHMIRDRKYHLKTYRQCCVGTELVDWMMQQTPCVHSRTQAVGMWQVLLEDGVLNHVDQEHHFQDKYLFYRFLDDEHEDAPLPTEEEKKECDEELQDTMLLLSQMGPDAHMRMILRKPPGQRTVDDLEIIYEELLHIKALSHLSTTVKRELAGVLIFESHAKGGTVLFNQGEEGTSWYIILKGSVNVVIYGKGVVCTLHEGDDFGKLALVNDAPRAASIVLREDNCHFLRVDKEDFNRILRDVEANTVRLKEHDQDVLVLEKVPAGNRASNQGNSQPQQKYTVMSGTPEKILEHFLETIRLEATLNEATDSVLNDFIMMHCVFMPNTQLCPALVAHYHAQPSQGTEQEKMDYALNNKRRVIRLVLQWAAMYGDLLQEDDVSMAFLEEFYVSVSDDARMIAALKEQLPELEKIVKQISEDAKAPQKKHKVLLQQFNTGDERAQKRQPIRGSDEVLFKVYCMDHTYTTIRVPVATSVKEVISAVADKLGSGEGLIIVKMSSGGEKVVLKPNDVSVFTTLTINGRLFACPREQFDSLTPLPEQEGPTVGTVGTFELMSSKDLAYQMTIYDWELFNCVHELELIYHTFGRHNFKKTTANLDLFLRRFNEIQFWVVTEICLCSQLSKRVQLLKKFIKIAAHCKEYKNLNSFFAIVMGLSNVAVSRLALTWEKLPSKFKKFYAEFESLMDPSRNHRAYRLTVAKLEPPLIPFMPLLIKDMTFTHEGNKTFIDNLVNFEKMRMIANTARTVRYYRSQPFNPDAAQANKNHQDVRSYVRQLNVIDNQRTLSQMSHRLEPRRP

Compound | Potency [1] | Potency [2] | activation [3] | Potency [4] | activity change, negative = inhibition [5] | Potency [3] | Potency [5] | outcome [4]
O=S(=O)(NCc1ccco1)c1ccc(Cl)cc1Cl | inactive | inactive | 3.78% [at 17.1 µM, percent relative to cAMP agonist control] | inactive | -9.1% [at 30.8 µM] | – | – | –
Cc1ccccc1OCCn1cnc2c(N)ncnc21 | inactive | inactive | – | inactive | – | inactive | inactive | –
O=C(O)c1ccccc1NS(=O)(=O)c1ccc(NN=Cc2ccc(F)cc2)c([N+](=O)[O-])c1 | 26.9 µM (active) | inactive | – | inactive | – | inactive | inactive | –
COc1cc2cc(CNc3ccc(C)cc3)c(=O)n(CC(=O)Nc3ccc(F)cc3F)c2cc1OC | inactive | inactive | – | inactive | – | inactive | inactive | –
COc1ccccc1Nc1nc(N)nc(CN2CCC(C)CC2)n1 | inactive | inactive | – | inactive | – | inactive | inactive | –
Cc1ccc2nc(-c3ccccc3)c(Cc3ccccn3)n2c1 | inactive | inactive | – | inactive | – | inactive | inactive | –
Cc1ccc(-c2cc3ccccc3nc2N2CCOCC2)cc1 | inactive | inactive | – | inactive | – | inactive | inactive | –
O=C(/C=C/c1ccco1)c1cccc([N+](=O)[O-])c1 | 42.6 µM (active) | inactive | – | inactive | – | inactive | inactive | –
O=C(Nc1nc(-c2ccccc2)cs1)c1ccccc1NS(=O)(=O)c1ccc(F)cc1 | 19 µM (active) | inactive | – | 19 µM (active) | – | inactive | inactive | –
COCCCN1C(=O)C(CC(=O)NCc2cccc3ccccc23)CC(C(=O)N2CCCCCC2)=C1C (stereo not given) | inactive | inactive | – | inactive | – | inactive | inactive | –
CCOc1ccc(NC(=O)CN(C)C(=O)c2cc(C3CC3)nn2-c2ccccc2)cc1OCC | inactive | inactive | – | inactive | – | inactive | inactive | –
O=C(Nc1cccc(Cl)c1)N(Cc1nc2ccccc2c(=O)[nH]1)Cc1cccs1 | inactive | inactive | 5.3% [at 17.1 µM, percent relative to cAMP agonist control] | inactive | 2.45% [at 30.8 µM] | – | – | –
CC(CCc1ccccc1)NC(=O)C1CCN(C(=O)c2sccc2-n2cccc2)CC1 (stereo not given) | inactive | inactive | – | inactive | – | inactive | inactive | –
CN(Cc1ccccc1)c1ncnc2onc(-c3ccc(F)cc3)c12 | inactive | inactive | – | inactive | – | inactive | inactive | –
Cc1ccc(C2=N/C(=C\c3c(C)nn(-c4ccccc4)c3N3CCCC3)C(=O)O2)cc1 | inactive | inactive | – | 15.1 µM (active) | – | inactive | inactive | –
COC(=O)c1cc2sccc2n1Cc1c(C)cc(C)cc1C | inactive | inactive | – | inactive | – | inactive | inactive | –
CN(Cc1ccccc1N1CCCC1)C(=O)c1cc2ccccc2o1 | inactive | inactive | 4.19% [at 17.1 µM, percent relative to cAMP agonist control] | inactive | -10.5% [at 30.8 µM] | – | – | –
COc1ccc(-c2n[nH]c3c2C(c2ccc(Cl)cc2Cl)NC3=O)cc1 (stereo not given) | inactive | inactive | – | inactive | – | inactive | inactive | –
CCOc1ccc2nc(NC(=O)CSc3nc(-c4ccccc4)c(C#N)c(=O)[nH]3)sc2c1 | 56.2 µM (active) | inactive | 2.22% [at 17.1 µM, percent relative to cAMP agonist control] | inactive | -3.89% [at 30.8 µM] | – | – | –
Cc1cc(C)cc(C(O)c2ncc(-c3ccccc3Cl)[nH]2)c1 (stereo not given) | inactive | inactive | 2.23% [at 17.1 µM, percent relative to cAMP agonist control] | inactive | -7.63% [at 30.8 µM] | – | – | –
CN(C)C(=O)CCc1ccc2c3c([nH]c2c1)[C@]1(C)[C@@H](C(=O)N2CCCCC2)C[C@H](CC(=O)NCCc2ccccn2)C(=O)N1CC3 | inactive | inactive | -3.15% [at 17.1 µM, percent relative to cAMP agonist control] | inactive | -16% [at 30.8 µM] | – | – | –
Cc1cccc(NCC(=O)N/N=C\c2ccc[nH]2)c1 | inactive | inactive | – | inactive | – | inactive | inactive | –
O=C1NN(c2ccccc2)C(=O)/C1=C\c1coc2ccc(O)cc2c1=O | 21.3 µM (active) | inactive | – | inactive | – | inactive | inactive | –
CCCCOc1ccccc1NC(=O)Cn1c(-c2cncs2)nc2ccccc21 | inactive | inactive | – | inactive | – | inactive | inactive | –
CC(C)CC1C(=O)N(Cc2cn(CCC3OCCO3)nn2)CCS(=O)(=O)N1Cc1ccc(-c2ccc(F)cc2)cc1 (stereo not given) | inactive | inactive | 7.64% [at 17.1 µM, percent relative to cAMP agonist control] | 4.26 µM (active) | -16% [at 30.8 µM] | – | – | –
CCOc1ccc(/C(C)=N/NC(=O)C(OC)c2ccccc2)cc1 (stereo not given) | inactive | inactive | – | inactive | – | inactive | inactive | –

Compound | Potency [1] | Potency [2] | activation [3] | Potency [4] | activity change, negative = inhibition [5] | Potency [3] | Potency [5] | outcome [4]
NS(=O)(=O)c1ccc(Nc2nc3ccccc3nc2NS(=O)(=O)c2cccc([N+](=O)[O-])c2)cc1 | 75.7 µM (active) | inactive | – | inactive | – | inactive | inactive | –
Cc1cccc(CC2C(=O)Nc3ccccc32)c1 (stereo not given) | inactive | inactive | – | inactive | – | inactive | inactive | –
CCN(CC)c1ccc2cc(-c3nc(-c4ccccc4F)no3)c(=O)oc2c1 | inactive | 50.1 µM (active) | – | 4.78 µM (active) | – | 5.01 µM (active) | inactive | –
CC1=Nc2ccccc2/C1=C/c1sc(=S)n(-c2cccc(C(=O)O)c2)c1O | 44.7 µM (active) | inactive | 2.42% [at 17.1 µM, percent relative to cAMP agonist control] | inactive | 11.8% [at 30.8 µM] | – | – | –
Cc1cc(Cl)ccc1-n1c(CCC(=O)O)ccc1-c1cccs1 | inactive | inactive | – | inactive | – | inactive | inactive | –
O=c1[nH]c([N+](=O)[O-])nn1C(c1ccccc1)c1ccccc1 | inactive | inactive | – | 26.9 µM (active) | – | inactive | inactive | –
O=C(O)c1ccc(NC2=C/C(=N/S(=O)(=O)c3cccs3)c3ccccc3C2=O)cc1 | 60.1 µM (active) | inactive | – | inactive | – | inactive | inactive | –
Cc1cc(O)c(C(=O)/C=C/c2cccc([N+](=O)[O-])c2)c(=O)o1 | 33.8 µM (active) | inactive | – | inactive | – | inactive | inactive | –
CC(=O)N1CCc2nc3sc(C(=O)Nc4ccc(Cl)cc4F)c(N)c3c(C(F)(F)F)c2C1 | inactive | inactive | – | – | – | inactive | inactive | inactive [at 12.7 µM]
CCc1ccc(S(=O)(=O)/N=C2\C=C(NS(=O)(=O)c3ccccc3)C(=O)c3ccccc32)cc1 | 19 µM (active) | inactive | – | inactive | – | inactive | inactive | –
NC(=O)C1CCN(C(=O)Nc2csc3ccccc23)CC1 | inactive | inactive | – | 12 µM (active) | – | inactive | inactive | –
COc1cc2c(-c3ccc4c(c3)OCO4)c(-c3ccsc3)oc(=O)c2cc1OC | inactive | inactive | 13.2% [at 17.1 µM, percent relative to cAMP agonist control] | inactive | 10.4% [at 30.8 µM] | – | – | –
Cc1ccc([C@H]2C(C(=O)O)=CC[C@@H](c3ccc(Cl)c(Cl)c3)N2S(=O)(=O)c2ccc(C)cc2)cc1 | 56.2 µM (active) | inactive | 12.8% [at 17.1 µM, percent relative to cAMP agonist control] | inactive | -5.89% [at 30.8 µM] | – | – | –
CCc1nnc(NS(=O)(=O)c2ccc(Nc3ccc([N+](=O)[O-])c4nonc34)cc2)s1 | 42.6 µM (active) | inactive | – | inactive | – | inactive | inactive | –
Cc1ccc(C(=O)OCC(=O)Nc2sccc2C(N)=O)cc1NC(=O)c1ccco1 | 26.9 µM (active) | inactive | – | inactive | – | inactive | inactive | –
CCC(C(=O)OCC(=O)Nc1cc(C)ccc1OC)c1ccccc1 (stereo not given) | inactive | inactive | 3.82% [at 17.1 µM, percent relative to cAMP agonist control] | inactive | -13% [at 30.8 µM] | – | – | –
O=C(OCc1ccc([N+](=O)[O-])cc1)c1cc(=O)c2ccccc2o1 | inactive | inactive | – | inactive | – | inactive | inactive | –
CCc1ccc(NC(=O)CSc2nnc(Cc3cccn3C)n2-c2ccc(OC)cc2)cc1 | inactive | inactive | 15.3% [at 17.1 µM, percent relative to cAMP agonist control] | inactive | -10.1% [at 30.8 µM] | – | – | –
Cc1ccc(C(=O)NCCCNC(=O)c2ccco2)cn1 | inactive | inactive | – | inactive | – | inactive | inactive | –
CSCCC(C(=O)O)N1C(=O)c2ccc(C(=O)O)cc2C1=O (stereo not given) | inactive | inactive | 4.67% [at 17.1 µM, percent relative to cAMP agonist control] | inactive | -1.74% [at 30.8 µM] | – | – | –
Cc1cccc(Nc2c([N+](=O)[O-])c(=O)oc3ccccc23)c1 | inactive | inactive | – | inactive | – | inactive | inactive | –
CCOC(=O)c1ccccc1NC(=O)c1c(-c2ccccc2)noc1C | inactive | inactive | – | inactive | – | inactive | inactive | –
Cc1ccc(C2CC(=O)Oc3cc(C)cc(C)c32)cc1 (stereo not given) | inactive | inactive | – | inactive | – | inactive | inactive | –
O=C(/C=C/c1ccco1)Nc1cccc(C(=O)Nc2ccccc2C(=O)O)c1 | 3.98 µM (active) | inactive | 3.49% [at 17.1 µM, percent relative to cAMP agonist control] | inactive | 19% [at 30.8 µM] | – | – | –
COc1cc(C)ccc1S(=O)(=O)N1CCCCCC1 | inactive | inactive | – | inactive | – | inactive | inactive | –
